Results reported in ChEMBL document CHEMBL4513151, “CO-ADD screening of Institut Català d'Investigació Química (Spain) compounds”.
Entries with a potency or affinity are not part of this list.

tested on: Cryptococcus neoformans; details: Concentration 32 ug.mL-1; ASSAY_TEST Inhibition of Fungal Growth; detection method Resazurin; Absorption (OD600-OD570); plate type 384well; NBS; CORNING #3640

Going from `C=C1CC2(COC(C)(C)OC2)C[C@@H]1[C@@H](Nc1ccc(Br)cc1)c1ccccc1` to `C=C1CC(COC)(COC)C[C@@H]1[C@@H](Nc1ccc(Br)cc1)c1ccccc1`, the Inhibition rises from -62.96% to -62.06%.

First: C=C1CC(C(=O)OC)(C(=O)OC)C[C@@H]1[C@@H](NS(=O)(=O)c1ccc(C)cc1)c1ccccc1
Second: C=C1CC(C(=O)OC)(C(=O)OC)C[C@@H]1[C@H](c1ccccc1)n1ccc2ccccc21
The Inhibition of the first is higher: -29.89% for the first, -68.85% for the second.

Going from `C[C@]12CC[C@@H](O1)[C@H]1C=C[C@H](OC(=O)c3ccccc3)[C@H]12` to `C[C@]12CC[C@@](C)(O1)[C@H]1C=C[C@H](OC(=O)c3ccccc3)[C@H]12`, the Inhibition rises from -82.89% to -25.36%.

Compared with `C=C1CC(C(=O)OC)(C(=O)OC)C[C@@H]1[C@H](c1ccccc1)n1ccc2ccc(Cl)cc21`, `C=C1CC(COCc2ccc(OC)cc2)(COCc2ccc(OC)cc2)C[C@@H]1[C@@H](Nc1ccc(Br)cc1)c1ccccc1` is higher in Inhibition: -67.72% for the first, -42.12% for the second.

First: C[C@@H]1CC(=O)C=C2C(=O)[C@@H]3[C@@H](C3(C)C)[C@]21C
Second: C[C@]12CC[C@@](c3ccc4ccccc4c3)(O1)[C@H]1C=C[C@H](OC(=O)c3ccccc3)[C@H]12
The Inhibition of the first is higher: -14.72% for the first, -55.94% for the second.

Work on `C[C@]12CC[C@@](C3CCCC3)(O1)[C@H]1C=C[C@H](OC(=O)c3ccccc3)[C@H]12` yielded an Inhibition of -56.17%.
